Values joined by “and” are separate entries in the source; they are usually repeats but may differ in a detail not shown here. Equal values may be shown once. About 1,400 (0.44%) of roughly 320,000 compounds were called active.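 How the source made its calls: active means percent inhibition above a per-plate cutoff, the plate mean of test compounds plus 3 SD (cut at about 30% in these data); inactive means the rest.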 The full list was thinned out, with actives kept by preference. Where a structure was tested more than once in an assay, its records may differ in their call.
Target: Female germline-specific tumor suppressor gld-1 (Caenorhabditis elegans) (UniProt Q17339)
Test: GLD-1/TGE RNA complex disruptors, primary screen, biochemical, fluorescence polarization (AID 2280);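 further: 0% = DMSO wells with GLD-1 and probe and 100% = wells lacking GLD-1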
Conditions: purified GLD-1 + fluorescein TGE RNA, at 5.96 µM, stronger effect = higher value

Female germline-specific tumor suppressor gld-1 (Caenorhabditis elegans), sequence (Q17339 whole entry, looked up): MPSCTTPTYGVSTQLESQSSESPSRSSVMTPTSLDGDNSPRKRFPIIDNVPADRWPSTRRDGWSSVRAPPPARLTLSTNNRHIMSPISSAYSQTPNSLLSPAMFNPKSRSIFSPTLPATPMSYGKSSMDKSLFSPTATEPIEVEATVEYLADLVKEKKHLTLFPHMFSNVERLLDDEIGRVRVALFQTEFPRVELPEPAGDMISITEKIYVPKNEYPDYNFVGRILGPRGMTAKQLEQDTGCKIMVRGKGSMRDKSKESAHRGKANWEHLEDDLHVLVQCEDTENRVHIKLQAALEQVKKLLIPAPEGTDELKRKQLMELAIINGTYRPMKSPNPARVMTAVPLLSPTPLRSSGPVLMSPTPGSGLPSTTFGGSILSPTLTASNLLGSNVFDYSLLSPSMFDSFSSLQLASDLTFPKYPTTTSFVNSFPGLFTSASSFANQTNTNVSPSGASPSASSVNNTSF

Structure (SMILES) | inhibition
NS(=O)(=O)c1ccc(NC(=O)COC(=O)c2c3c(nc4ccccc24)/C(=C\c2ccc4c(c2)OCO4)CCC3)cc1 | 105% (active)
C/C(=N\N=C(N)N)c1ccc(Cl)cc1 | -0.39% (inactive)
CC1CC(C)CN(S(=O)(=O)c2cccc(C(=O)N3C(=O)c4cccc(N)c4C3=O)c2)C1 (configuration not stated) | 31.4% (active)
CCCCNc1c(-c2cccc(Sc3ccc(OC)cc3)c2)nc2ccccn12 | 2.4% (inactive)
O=C(Nc1ccccc1)N1CCN(C(=O)Nc2ccccc2)CC1 | 3.08% (inactive)
COc1ccc(C(C)=O)cc1COC(=O)Cn1cnc2ccccc2c1=O | -1.6% (inactive)
CC(c1cccnc1)N(CCN(C)C)C(=O)Nc1ccc(Cl)c(Cl)c1 (configuration not stated) | -1.61% (inactive)
CCOC(=O)c1cccc(NC(=O)CN2C(=O)C3CC=CCC3C2=O)c1 (configuration not stated) | 4.12% (inactive)
COc1ccc(-c2onc3ccc(C(C)=O)cc23)cc1 | 169% (active)
COc1ccc(C(=O)CN2C(=O)NC3(CCc4ccccc43)C2=O)c(OC)c1 (configuration not stated) | 0.18% (inactive)
COc1cccc(NC(=O)NCCN2CCCCC2)c1 | 11.7% (inactive)
O=S(=O)(c1ccc(Cl)cc1)N1CCCN(c2ccc(C(F)(F)F)cn2)CC1 | 3.79% (inactive)
OC1CN=C2Sc3ccccc3N2C1 (configuration not stated) | 12.5% (inactive)
CCOC(=O)Cc1csc(SCC(=O)NC(C)C23CC4CC(CC(C4)C2)C3)n1 (configuration not stated) | -5.16% (inactive)
COc1ccc(OC)c(C(=O)c2ccc(C(=O)N3CCN(Cc4csc(C)n4)CC3)cc2)c1 | -0.78% (inactive)
O=C(NCc1ccccn1)c1ccc2nc(-c3ccco3)c(-c3ccco3)nc2c1 | 20.3% (inactive)
O=C(COC(=O)c1ccccc1C(=O)N1CCN(c2ccccc2)CC1)NCc1ccccc1 | 55.9% (active)
CCOC(=O)CN(C)S(=O)(=O)c1ccc(-c2cc(C(=O)OC)sc2C(F)(F)F)cc1 | 9.97% (inactive)
COCCOC(=O)c1sc(=S)n(CCOC)c1N | 65.8% (active)
CCOC(=O)c1cc2n(c1N)-c1ccccc1C2=O | 117% (active)
CC[C@]1(O)CC2CN(CCc3c([nH]c4ccccc34)[C@@](C(=O)OC)(c3cc4c(cc3OC)N(C=O)[C@H]3[C@@](O)(C(=O)OC)[C@H](OC(C)=O)[C@]5(CC)C=CCN6CC[C@]43[C@@H]65)C2)C1 (some centres not stated) | 8% (inactive)
CCCn1c(C2CCCN2c2nc(-c3ccc(C)cc3)cs2)nc2cc(Cl)c(N3CCCCC3)cc21 (configuration not stated) | 34.6% (active)
Cc1ccc(C)c(OCCC(=O)OCC(=O)N2CCN(c3ccccc3)CC2)c1 | -2.09% (inactive)

Structure (SMILES) | inhibition
CN(Cc1ccc(F)cc1)C(=O)CN1C(=O)c2ccccc2S1(=O)=O | -0.45% (inactive)
O=C(Nc1ccccc1C(=O)O)c1ccc(N2C(=O)C3CC=CCC3C2=O)cc1 (configuration not stated) | 3.32% (inactive)
COc1ccc(C(=O)NCCNc2ccc([N+](=O)[O-])cn2)cc1 | 9.44% (inactive)
CN(c1ccccc1)S(=O)(=O)c1ccc2[nH]c(=O)[nH]c2c1 | -0.63% (inactive)
CCCCCCn1c(CN2CCCC(C)C2)nc2c1c(=O)n(C)c(=O)n2C (configuration not stated) | 9.13% (inactive)
CC1(OC(=O)C2CCCC2)C(=O)C=C2C=C(c3ccc(C#N)cc3)OC=C2C1=O (configuration not stated) | 17.8% (inactive)
CCOCCOCCC(C(=O)O)P(=O)(c1ccccc1)c1ccccc1 (configuration not stated) | 6.44% (inactive)
COC(=O)CCCC1=CC2=CC(=O)C(C)(OC(=O)c3cccs3)C(=O)C2=CN1c1cccc(C#N)c1 (configuration not stated) | 38.1% (active)
COC(=O)c1cc(C(=O)N(Cc2ccccc2)c2ccccn2)cc([N+](=O)[O-])c1 | 3.82% (inactive)
C[C@@H]1CC[C@@]2(OC1)O[C@H]1C[C@H]3[C@@H]4CC=C5C[C@@H](O)[C@H](O)C[C@]5(C)C4CC[C@]3(C)[C@H]1[C@@H]2C (some centres not stated) | -7.94% (inactive)
Cc1ccc(S(=O)(=O)Nc2nc(CN3CCOCC3)nc3sc(C)c(C)c23)cc1 | -15.1% (inactive)
O=C(CN1CCOC1=O)N1CCCC(Nc2ccc(F)c(F)c2)C1 (configuration not stated) | -0.97% (inactive)
CSc1ccc(S(=O)(=O)Nc2cccc(F)c2)cc1 | 11.1% (inactive)
CC(C)OC(=O)CN1C(=O)C(=O)c2ccccc21 | -0.34% (inactive)
N#C/C(=C\c1ccccc1C(F)(F)F)C(=O)Nc1ccccc1F | 0.78% (inactive)
O=S(=O)(NCc1cccnc1)c1ccc(Br)s1 | 2.39% (inactive)
COc1ccc(/C=C/C(=O)c2cc(Br)ccc(=O)c2O)cc1 | -9.08% (inactive)
CCOC(=O)c1nc(Nc2ccc(C(=O)OC)cc2)c2ccccc2n1 | -1.24% (inactive)
COC(=O)[C@H]1[C@H]2C[C@H]3c4[nH]c5ccccc5c4CCN3C[C@@H]2CC[C@@H]1O | 8.5% (inactive) and 48.8% (active)
CC1=C(C(=O)OCc2ccccc2)C(c2ccco2)n2ncnc2N1 (configuration not stated) | 0.86% (inactive)
CCN1CCC2(CC1)N=C(c1ccc(F)cc1)C(=S)N2C(=O)c1ccc(C)cc1 | 7.8% (inactive)
O=c1[nH]c(=O)c2nc3ccccc3nc2[nH]1 | 48.7% (active)
COc1cc([C@H](Cc2ccccc2)NC(C)=O)oc(=O)c1 | 43.8% (active)

Structure (SMILES) | inhibition
CNC(=S)NNC(=O)c1cccn(Cc2ccccc2)c1=O | 3.04% (inactive)
Cc1ccc(NC(=S)NC(=O)c2ccc(-c3ccccc3)cc2)cc1 | -3.26% (inactive)
C=CC[n+]1c(-c2ccc(C)cc2)csc1NNC(=O)Nc1ccccc1 | -11.8% (inactive)
Nc1cccc2c1C(=O)N(Cc1nnc(-c3ccccc3Br)o1)C2=O | 37% (active)
CSCCC(NS(=O)(=O)c1ccc2c(c1)oc(=O)n2C)C(=O)NCc1ccccc1 (configuration not stated) | 4.5% (inactive)
Cc1ccc(S(=O)(=O)C(C#N)c2nc3ccccc3nc2N2CCCC2)cc1C (configuration not stated) | 54.9% (active)
Cc1ccc(NC(=O)C(C)c2cccc(C(=O)c3ccccc3)c2)cc1 (configuration not stated) | 2.46% (inactive)
CCN(C[C@H]1N[C@@](CC)(C(=O)OC)[C@H]2C(=O)N(Cc3ccccc3)C(=O)[C@@H]12)S(=O)(=O)c1ccc(C(F)(F)F)cc1 | 7.64% (inactive)
CCN(C[C@H]1N[C@@](CC)(C(=O)OC)[C@H]2C(=O)N(C)C(=O)[C@@H]12)C(=O)Nc1ccc(F)cc1 | 1.26% (inactive)
Cc1[nH]c2ccccc2c1CCN(Cc1cccs1)C(=S)NC(C)(C)C | 5.63% (inactive)
CNC(=O)c1cccc2nc3ccccc3nc12 | 3% (inactive)
O=C(COC(=O)C1CC2CCCC(C1)C2=O)NC(=O)c1ccccc1 (configuration not stated) | 0.04% (inactive)
COC(=O)c1c(NC(=O)CN2CCN(S(=O)(=O)c3ccccc3[N+](=O)[O-])CC2)sc2c1CCC(C)C2 (configuration not stated) | 1.69% (inactive)
Oc1ccc(-c2onc3ccc(Cl)cc23)cc1 | 8.29% (inactive)
CC/C(C)=N/Nc1nc2sc3c(c2c(=O)[nH]1)CC(C)(C)OC3 | 62.3% (active)
CCCC1OC23CCCCC2C(C#N)(C#N)C1(C#N)C(=N)O3 (configuration not stated) | 63.5% (active)
CC1CCN(c2c(NCc3ccc(C(=O)NCc4ccccc4)cc3)c(=O)c2=O)CC1 | -1.64% (inactive)
COc1ccc2[nH]c(=O)c(CN(Cc3cccnc3)S(=O)(=O)c3ccccc3F)cc2c1 | 8.84% (inactive)
CC(=O)Nc1ccccc1Sc1ccc2c3c(cccc13)C(=O)N(c1ccc(C)cc1)C2=O | 0.24% (inactive)
COc1cc2c(C(=O)N3CCN(C)CC3)c(CSc3ccccc3)n(C)c2cc1Br | 0.62% (inactive)
CSCCNC(=O)c1ccc2nc(Cc3ccccc3F)oc2c1 | -1.35% (inactive)
C[C@H]1CN([C@@H](C)CO)C(=O)Cc2cc(NS(C)(=O)=O)ccc2O[C@@H]1CN(C)CC1CC1 | 0.15% (inactive)
COc1cc(C(=O)NCc2cc3cc(Cl)ccc3n2C)cc(OC)c1OC | -2.07% (inactive)

Structure (SMILES) | inhibition
O=C1NCCn2nc3ccccc3c21 | -0.55% (inactive)
CC1CCCCC1NC(=O)COC(=O)Cc1ccc(Cl)cc1 (configuration not stated) | 0.1% (inactive)
O=C(C1=C(O)C(=O)N(Cc2ccccc2)C1c1cccnc1)c1ccco1 (configuration not stated) | -1.41% (inactive)
CC(C)(C)C(=O)CSc1ccc(S(=O)(=O)N2CCCC2)cn1 | 4.63% (inactive)
CC1(C)Cc2c(C#N)c(SCc3nc4ccccc4[nH]3)nc(N3CCOCC3)c2CO1 | -7.37% (inactive)
C/C(=N\NC(=O)c1ccoc1C)c1ccccc1O | 2.44% (inactive)
CCOc1cc(/C=C2/C(=N)N3OC(C)=CC3=NC2=O)ccc1OC | -3.88% (inactive)
CCOC(=O)C(Cc1ccccc1)NC(=O)CCC(=O)c1ccc(OC)cc1 (configuration not stated) | 2.6% (inactive)
CCOC(=O)N1CCN(Cc2nnc(-c3ccccc3Cl)o2)CC1 | -10.5% (inactive)
C=CCOc1cccc(C2C(C(=O)c3ccc(C)o3)=C(O)C(=O)N2c2nnc(C)s2)c1 (configuration not stated) | 91.3% (active)
CCCN1CC=C2C(C#N)=C(N)C(C#N)(C#N)C(c3cc(OC)ccc3OC)C2C1 (configuration not stated) | 49% (active)
NNC(=O)c1oc2nc(-c3ccccc3)cc(-c3ccco3)c2c1N | -23.7% (inactive)
Cc1nn(C)cc1C(=O)c1ccccc1 | 1.39% (inactive)
COC1=C(N2CCOCC2)C(=O)c2ccccc2C1=O | 5.26% (inactive)
CC1OC2C(OC1C)N(S(C)(=O)=O)CCN2S(C)(=O)=O (configuration not stated) | 3.56% (inactive)
O=C(c1cc(COc2ccc(F)cc2F)on1)N1CCOCC1 | -0.95% (inactive)
COc1ccc(-c2nc(CS(=O)CC(=O)NCc3ccccc3)c(C)o2)cc1OC (configuration not stated) | -5.15% (inactive)
C[C@H](CO)N1C[C@H](C)[C@@H](CN(C)Cc2ccc(-c3ccccc3)cc2)Oc2ccc(NC(=O)Cn3cnnn3)cc2C1=O | 2.45% (inactive)
Cc1ccccc1SCC(=O)OCC(=O)N1CC(=O)Nc2ccccc21 | 1.92% (inactive)
CCN(CC(=O)Nc1ccccc1OC)C(=O)Cn1cnc2ccccc2c1=O | 4.15% (inactive)
CCOC(=O)c1cnc2nc(SCc3ccccc3Cl)[nH]n2c1=O | -4.26% (inactive)
COc1cc(N2CCCC2)c(OC)cc1/C=C(/C#N)c1cccc(Br)c1 | -45.9% (inactive)
COc1ccc(N2CC(C(=O)NCCN3C(=O)S/C(=C\c4cccnc4)C3=O)CC2=O)c(OC)c1 (configuration not stated) | 118% (active)

Source: PubChem BioAssay AID2280 (The Scripps Research Institute Molecular Screening Center, 2010)
